This is part of a sample that, as a whole, favours compounds with a hit. Of some 79,000 tested, about 15% had one in any assay. Calls of active or inactive are those of the source. Cut-off read from the data, not from the text of the source: active = growth inhibition above about 70%; inactive = the rest.

Test [1] can be described thus: NCI Yeast Anticancer Drug Screen. Data for the rad50 strain (AID 155).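 Note: 0% = growth of vehicle-only cultures of the same strain.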 The conditions noted are these: S. cerevisiae rad50 strain growth inhibition, active compounds read high. The procedure, abridged:
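Relative growth inhibition (compound vs vehicle) was measured in yeast with a defined repair-gene alteration.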

A short description of test [2]: NCI Yeast Anticancer Drug Screen. Data for the mec2-1 strain (AID 157). The conditions noted are these: S. cerevisiae mec2-1 strain, active compounds read high. Put shortly:
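Cells of the genetically defined mec2-1 yeast strain are incubated with test compound. Inhibition of growth is calculated against vehicle-treated controls.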

A short description of test [3]: NCI Yeast Anticancer Drug Screen. Data for the sgs1 mgt1 strain (AID 161).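 Note: 0% = growth of cultures given vehicle only.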 The following applies: S. cerevisiae sgs1 mgt1 strain, active compounds read high. The procedure, abridged: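 Read-out: growth inhibition vs vehicle controls. Cells: mutant yeast strain deficient in DNA damage repair.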
Test [4] is described as follows: NCI Yeast Anticancer Drug Screen. Data for the cln2 rad14 strain (AID 165).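 Note: 0% = growth equal to vehicle treated cultures.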 The conditions noted are these: S. cerevisiae cln2 rad14 strain, active compounds read high. Put shortly:
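The screen exposed genetically defined yeast (cln2 rad14) to test compounds and scored growth inhibition relative to vehicle-treated controls.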

Test [5] in a line: NCI Yeast Anticancer Drug Screen. Data for the bub3 strain (AID 167). The following applies: S. cerevisiae bub3 mutant strain, active compounds read high. Put shortly: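 Screening used yeast with an engineered genetic alteration affecting cell cycle control. Compound-exposed cultures were compared with vehicle cultures, and reduced growth was taken as inhibition.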
Test [6] in a line: NCI Yeast Anticancer Drug Screen. Data for the mlh1 rad18 strain (AID 175). The following applies: S. cerevisiae mlh1 rad18 strain growth inhibition, active compounds read high. Put shortly:
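Compound-treated yeast growth, normalised to vehicle controls. Strain bears defined DNA repair mutations.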

Where [7] appears, read: at 5.0 µM (retest, dose inferred, filed as 0.5).
Setting [8] is: at 50.0 µM (retest, dose inferred, filed as 5.0).

With `O=C(/C(=C\c1ccc(Cl)c(Cl)c1)c1ccccc1)c1ccc(O)cc1`, the growth inhibition in test [1] (setting [7]) was 51% (inactive); in test [1] (setting [8]) it was 91% (active); in test [1] (at 50.0 µM), 94% (active); in test [2] (setting [7]), 39% (inactive); in test [2] (setting [8]) it was 95% (active); in test [2] (at 50.0 µM), 93.9% (active). The growth inhibition in test [3] (setting [7]) is 48% (inactive); in test [3] (setting [8]) it was 93% (active); in test [3] (at 50.0 µM) it was 94.1% (active); in test [4] (setting [7]), 42% (inactive); in test [4] (setting [8]) it was 93% (active); in test [4] (at 50.0 µM), 92.2% (active). The growth inhibition was 43% (inactive) in test [5] (setting [7]); 94% (active) in test [5] (setting [8]); 91.8% (active) in test [5] (at 50.0 µM); 54% (inactive) in test [6] (setting [7]); 92% (active) in test [6] (setting [8]); 93.2% (active) in test [6] (at 50.0 µM).

Take `COC(=O)C1c2cc3c(cc2C(OC2OC(C)C(OC)C(C)(OC)C2OC)CC1(C)O)C(=O)c1c(O)cc2c(c1C3=O)OC1OC2(C)C(O)C([N+](C)(C)[O-])C1O` (centres undefined): the growth inhibition in test [1] (setting [7]) is 7% (inactive); in test [1] (setting [8]), 65% (inactive); in test [1] (at 50.0 µM) it was 70.4% (active); in test [2] (setting [7]), 3% (inactive); in test [2] (setting [8]), 8% (inactive); in test [2] (at 50.0 µM), 61.4% (inactive). For the same molecule, the growth inhibition in test [3] (setting [7]) is -2% (inactive); in test [3] (setting [8]) it was 27% (inactive); in test [3] (at 50.0 µM), 65.8% (inactive); in test [4] (setting [7]) it was 24% (inactive); in test [4] (setting [8]) it was 39% (inactive); in test [4] (at 50.0 µM), 47.6% (inactive). Moreover, the growth inhibition in test [5] (setting [7]) was -10% (inactive); in test [5] (setting [8]), 31% (inactive); in test [5] (at 50.0 µM) it was 74.8% (active); in test [6] (setting [7]), -8% (inactive); in test [6] (setting [8]), 57% (inactive); in test [6] (at 50.0 µM) it was 54.5% (inactive).

Take `c1ccc2c(c1)CNc1ccccc1-2`: the growth inhibition in test [1] (setting [7]) is 4% (inactive); in test [1] (setting [8]) it was 58% (inactive); in test [1] (at 50.0 µM), 48% (inactive); in test [2] (setting [7]), -10% (inactive); in test [2] (setting [8]), 21% (inactive); in test [2] (at 50.0 µM), 42.7% (inactive). Moreover, the growth inhibition in test [3] (setting [7]) is 0% (inactive); in test [3] (setting [8]), 66% (inactive); in test [3] (at 50.0 µM), 83.5% (active); in test [4] (setting [7]) it was 6% (inactive); in test [4] (setting [8]), 16% (inactive); in test [4] (at 50.0 µM) it was 7.4% (inactive). Besides, the growth inhibition in test [5] (setting [7]) was 47% (inactive); in test [5] (setting [8]) it was 60% (inactive); in test [5] (at 50.0 µM), 85.5% (active); in test [6] (setting [7]) it was 3% (inactive); in test [6] (setting [8]), 45% (inactive); in test [6] (at 50.0 µM), 92.1% (active).

As for `Cc1ccc(S(=O)(=O)NC2CCCCCCC2)cc1`, the growth inhibition in test [1] (setting [7]) was 45% (inactive); in test [1] (setting [8]), 96% (active); in test [1] (at 50.0 µM) it was 77% (active); in test [2] (setting [7]), 30% (inactive); in test [2] (setting [8]) it was 89% (active); in test [2] (at 50.0 µM), 64.2% (inactive). Besides, the growth inhibition in test [3] (setting [7]) is 42% (inactive); in test [3] (setting [8]) it was 16% (inactive); in test [3] (at 50.0 µM) it was 79% (active); in test [4] (setting [7]), 48% (inactive); in test [4] (setting [8]) it was 46% (inactive); in test [4] (at 50.0 µM), 60% (inactive). For the same molecule, the growth inhibition is 97% (active) in test [5] (setting [7]); 95% (active) in test [5] (setting [8]); 89.3% (active) in test [5] (at 50.0 µM); 40% (inactive) in test [6] (setting [7]); 99% (active) in test [6] (setting [8]); 82.8% (active) in test [6] (at 50.0 µM).

Turning to `O=[N+]([O-])c1c(Br)cc(Br)c2c1Nc1c(ccc(Cl)c1Cl)S2`, the growth inhibition was 14% (inactive) in test [1] (setting [7]); 94% (active) in test [1] (setting [8]); 96.5% (active) in test [1] (at 50.0 µM); 26% (inactive) in test [2] (setting [7]); 95% (active) in test [2] (setting [8]); 96.7% (active) in test [2] (at 50.0 µM). The growth inhibition in test [3] (setting [7]) is 13% (inactive); in test [3] (setting [8]), 95% (active); in test [3] (at 50.0 µM) it was 96.4% (active); in test [4] (setting [7]), 20% (inactive); in test [4] (setting [8]), 93% (active); in test [4] (at 50.0 µM), 94.2% (active). Moreover, the growth inhibition in test [5] (setting [7]) is 28% (inactive); in test [5] (setting [8]) it was 95% (active); in test [5] (at 50.0 µM), 94.8% (active); in test [6] (setting [7]) it was 39% (inactive); in test [6] (setting [8]), 95% (active); in test [6] (at 50.0 µM), 95.3% (active).

Regarding `CCCCCCCCCCCCCCCC(=O)NCC[N+](C)(C)C`, the growth inhibition in test [1] (setting [7]) was 33% (inactive); in test [1] (setting [8]) it was 99% (active); in test [1] (at 50.0 µM) it was 99.5% (active); in test [2] (setting [7]) it was 52% (inactive); in test [2] (setting [8]) it was 100% (active); in test [2] (at 50.0 µM), 99.7% (active). Further, the growth inhibition in test [3] (setting [7]) is 50% (inactive); in test [3] (setting [8]), 99% (active); in test [3] (at 50.0 µM), 99.8% (active); in test [4] (setting [7]), 10% (inactive); in test [4] (setting [8]) it was 99% (active); in test [4] (at 50.0 µM), 99.2% (active). In addition, the growth inhibition was 58% (inactive) in test [5] (setting [7]); 100% (active) in test [5] (setting [8]); 99.5% (active) in test [5] (at 50.0 µM); 36% (inactive) in test [6] (setting [7]); 99% (active) in test [6] (setting [8]); 99.6% (active) in test [6] (at 50.0 µM).

On to `O=C(NCCCCCCNC(=O)n1cc(F)c(=O)[nH]c1=O)NCCCOCCOCCOCCOCCOCCOCCOCCOCCOCCOCCOCCOCCOCCOCCOCCOCCOCCOCCOCCOCCOCCCNC(=O)C(O)C(O)C(OC1OC(CO)C(O)C(O)C1O)C(O)CO` (centres undefined), for which the growth inhibition in test [1] (setting [7]) is 11% (inactive); in test [1] (setting [8]), 95% (active); in test [1] (at 50.0 µM), 74.3% (active); in test [2] (setting [7]), 7% (inactive); in test [2] (setting [8]), 78% (active); in test [2] (at 50.0 µM), 89% (active). Further, the growth inhibition in test [3] (setting [7]) is 30% (inactive); in test [3] (setting [8]), 81% (active); in test [3] (at 50.0 µM), 81.5% (active); in test [4] (setting [7]) it was 16% (inactive); in test [4] (setting [8]), -5% (inactive); in test [4] (at 50.0 µM), 27.1% (inactive). For the same molecule, the growth inhibition in test [5] (setting [7]) was 1% (inactive); in test [5] (setting [8]), 4% (inactive); in test [5] (at 50.0 µM) it was 48.4% (inactive); in test [6] (setting [7]), 19% (inactive); in test [6] (setting [8]), 97% (active); in test [6] (at 50.0 µM) it was -10.2% (inactive).

For the molecule `COc1ccccc1NC(=O)C(/C=N/C(=S)NCCNc1ccc(OC)c(OC)c1)=C(\C)O`, the growth inhibition was 1% (inactive) in test [1] (setting [7]); 3% (inactive) in test [1] (setting [8]); 9.7% (inactive) in test [1] (at 50.0 µM); -55% (inactive) in test [2] (setting [7]); -10% (inactive) in test [2] (setting [8]); -2.25% (inactive) in test [2] (at 50.0 µM). For the same molecule, the growth inhibition in test [3] (setting [7]) was 2% (inactive); in test [3] (setting [8]), -8% (inactive); in test [3] (at 50.0 µM), 16.4% (inactive); in test [4] (setting [7]), -22% (inactive); in test [4] (setting [8]) it was -14% (inactive); in test [4] (at 50.0 µM), 43.2% (inactive). In addition, the growth inhibition in test [5] (setting [7]) is 2% (inactive); in test [5] (setting [8]) it was -27% (inactive); in test [5] (at 50.0 µM), 7.25% (inactive); in test [6] (setting [7]), 10% (inactive); in test [6] (setting [8]) it was -2% (inactive); in test [6] (at 50.0 µM) it was 15.1% (inactive).
